# Experimental data as given in the supplement of paper PMC10127200.
# Structures can show the parent of a compound that is named as a salt.
# Legend:
# Assay in all cases: Euclidean distance of Cell Painting phenotypic profile (signed KS, 77 features) to DMSO centroid (dimensionless distance); 5 or 10 uM (library dependent); higher = stronger phenotypic change vs DMSO (phenoactivity)
# Conditions in all cases: 48 h
# 786-O = test system: 786-O
# Summary of the method: (§1)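 Five cancer lines, together with a healthy fibroblast line, received library compounds for 48 h at a library-dependent 10 or 5 uM and 0.1% DMSO final. Harmony then derived 77 features from confocal 20X images (9 fields/well) of the stained cells, scoring each as a signed Kolmogorov-Smirnov statistic against same-plate vehicle wells. After plate-position correction, correlation weighting and replicate averaging at the top dose, phenoactivity was taken as each profile's Euclidean distance to the median vehicle profile.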
# A549 = test system: A549
# Summary of the method: as §1
# DU145 = test system: DU145
# Summary of the method: as §1
# FB = test system: FB
# Summary of the method: as §1
# HEPG2 = test system: HEPG2
# Summary of the method: as §1
# OVCAR4 = test system: OVCAR4
# Summary of the method: as §1
Compound,Euclidean distance (786-O),Euclidean distance (A549),Euclidean distance (DU145),Euclidean distance (FB),Euclidean distance (HEPG2),Euclidean distance (OVCAR4)
COc1cc2ncnc(Sc3nnc(C)s3)c2cc1OC,1.26,1.44,0.977,1.09,2.45,1.9
C#C[C@]1(O)CC[C@H]2[C@@H]3CCC4=Cc5oncc5C[C@]4(C)[C@H]3CC[C@@]21C [Danazol],1.02,1.02,1.43,0.594,1.3,1.02
O=C(NC(Cc1cc(=O)[nH]c2ccccc12)C(=O)O)c1ccc(Cl)cc1 (stereo not drawn) [Rebamipide],1.17,1.17,1.29,0.77,1.97,1.06
CC(C)c1nc(N(C)S(C)(=O)=O)nc(-c2ccc(F)cc2)c1/C=C/[C@@H](O)C[C@@H](O)CC(=O)O [Rosuvastatin Calcium],0.535,0.682,2.17,1.71,1.03,0.889
Cc1ccsc1/C=C/C1=NCCCN1C [Morantel tartrate],0.593,0.834,0.571,1.19,0.557,1.21
Cc1cc(C)nc(NS(=O)(=O)c2ccc(NC(=S)NC(=O)COc3ccc(Br)cc3Cl)cc2)n1,0.465,0.727,0.713,0.857,2.1,0.759
CCN(CC)CCNC(=O)c1c(C)[nH]c(/C=C2\C(=O)Nc3ccc(-c4csc(-c5ccccc5)n4)cc32)c1C [Amcasertib (BBI503)],5.91,5.2,7.77,5.61,2.05,2.89
FC(F)c1nc2ccccc2n1-c1nc(N2CCOCC2)nc(N2CCOCC2)n1,2.56,3.64,3.69,2.87,2.24,3.13
Cc1cc(Nc2cc(CN3CCOCC3)c3nc(C)c(Cc4ccc(Cl)cc4F)n3n2)n[nH]1,3.25,3.37,2.63,1.71,2.95,3.19
Cc1nc2ccc(-n3ncc(C(=O)c4cc5ccccc5[nH]4)c3N)cc2[nH]1,2.53,2.28,1.14,3.31,1.73,1.67
N=C(N)NC(=N)NCCc1ccccc1 [Phenformin HCl],1.03,1.71,1.14,1.15,1.56,0.844
CCOC(=O)[C@H](CCc1ccccc1)N[C@@H](C)C(=O)N1[C@H](C(=O)O)C[C@@H]2CCC[C@@H]21 [Ramipril],1.25,0.735,0.891,1.1,1.89,1.21
CC[C@H]1OC(=O)[C@H](C)[C@@H](O[C@H]2C[C@@](C)(OC)[C@@H](O)[C@H](C)O2)[C@H](C)[C@@H](O[C@@H]2O[C@H](C)C[C@H](N(C)C)[C@H]2O)[C@](C)(O)C[C@@H](C)C(=O)[C@H](C)[C@@H](O)[C@]1(C)O [Erythromycin thiocyanate],1.01,1.44,0.991,1.53,0.812,1.95
O=C(O)c1cn(C2CC2)c2cc(N3CCNCC3)c(F)cc2c1=O [Ciprofloxacin hydrochloride hydrate],1.39,0.835,0.784,1.29,0.735,1.87
CCCSc1ccc2[nH]c(NC(=O)OC)nc2c1 [Albendazole],2.6,2.42,2.81,2.49,2.15,2.48
c1ccc2c(CC3=NCCN3)cccc2c1 [Naphazoline HCl],1.23,0.672,1.11,0.693,0.599,0.531
CO[C@@H]1[C@@H](O[C@@H]2O[C@H](C)[C@@H](O[C@H]3C[C@@](C)(O)[C@@H](OC(=O)CC(C)C)[C@H](C)O3)[C@H](N(C)C)[C@H]2O)[C@@H](CC=O)C[C@@H](C)[C@@H](O)/C=C/C=C/C[C@@H](C)OC(=O)C[C@H]1O [Kitasamycin],0.871,1.1,1.49,0.973,0.78,0.761
O=C(O)Cc1ccccc1Nc1c(Cl)cccc1Cl [Diclofenac acid],0.971,0.349,2.62,0.749,0.668,0.711
CCn1cc(C(=O)O)c(=O)c2cc(F)c(N3CCNCC3)nc21 [Enoxacin Sesquihydrate],1.35,1.38,0.79,0.738,0.516,1.19
Nc1nc(CC(=O)Nc2ccc(CCNC[C@H](O)c3ccccc3)cc2)cs1 [Mirabegron],0.989,1.17,1.1,1.21,0.802,1.68
CC(NCCc1ccc(O)cc1)C(O)c1ccc(O)cc1 (stereo not drawn) [Ritodrine HCl],1.08,0.752,0.998,1.01,0.393,0.728
CN1CCN(Cc2ccc(Nc3ncc(Cl)c(Nc4ccccc4S(=O)(=O)N(C)C)n3)cc2)CC1,3.04,3.57,3.22,2.93,2.81,3.88
CCc1cc2c(cc1CC)CC(NC[C@H](O)c1ccc(O)c3[nH]c(=O)ccc13)C2 [Indacaterol Maleate],0.915,0.63,1.14,1.67,0.818,1.02
CN1CCC(=C2c3ccccc3C=Cc3ccccc32)CC1 [Cyproheptadine HCl],1.25,0.786,1.84,2.04,2.64,1.39

Compound,Euclidean distance (786-O),Euclidean distance (A549),Euclidean distance (DU145),Euclidean distance (FB),Euclidean distance (HEPG2),Euclidean distance (OVCAR4)
CCC(=O)NS(=O)(=O)c1ccc(-c2c(-c3ccccc3)noc2C)cc1 [Parecoxib Sodium],0.662,0.521,0.541,0.844,0.676,0.905
CC(=O)Oc1cc2c(s1)CCN(C(C(=O)C1CC1)c1ccccc1F)C2 (stereo not drawn) [Prasugrel Hydrochloride],0.877,0.726,0.888,0.495,0.448,0.803
O=C(CCCCCCNC(=O)c1cnc(N(c2ccccc2)c2ccccc2)nc1)NO [Ricolinostat (ACY-1215)],1.87,1.63,1.29,3.31,2.26,2.18
C=CC(=O)Nc1cc2c(Nc3ccc(F)c(Cl)c3)ncnc2cc1OCCCN1CCOCC1 [Canertinib (CI-1033)],1.57,2.51,1.4,1.25,0.69,2.05
CCOc1ccc2c(c1)C(C)=CC(C)(C)N2 [Ethoxyquin],0.933,1.17,0.847,1.62,0.54,1.95
COc1cc(Nc2ncc(F)c(Nc3ccc4c(n3)N(COP(=O)(O)O)C(=O)C(C)(C)O4)n2)cc(OC)c1OC [Fostamatinib (R788)],2.67,4.8,3.08,3.33,2.44,3.7
C=C1[C@H](CO)[C@@H](O)C[C@@H]1n1cnc2c(=O)[nH]c(N)nc21 [Entecavir],1.46,1.16,1.05,1.14,1.35,1.15
C[C@@H](Nc1cc(F)cc(F)c1)c1cc(C(=O)N(C)C)cc2c(=O)cc(N3CCOCC3)oc12,2.04,1.94,1.72,2.79,0.984,2.9
COc1ccc2[nH]c([S@@+]([O-])Cc3ncc(C)c(OC)c3C)nc2c1 [NEXIUM (esomeprazole magnesium)],1.31,0.829,1.47,0.904,1.81,1.65
Nc1ncnc2c1c(-c1cnc3[nH]ccc3c1)nn2C1CCCC1,4.92,5.03,4.39,4.32,4.53,3.29
Cc1cc(N2CCOCC2)ccc1Nc1nc(NC2CCCCC2)c2[nH]cnc2n1,1.79,2.73,1.25,1.29,1.78,1.73
O=C(CCCN1CCN(c2ccccn2)CC1)c1ccc(F)cc1 [Azaperone],0.919,0.568,0.729,0.828,0.758,1.09
CN(C)Cc1ccc(-c2nc3cccc4c3n2CCNC4=O)cc1,1.75,1.77,1.51,1.3,1.62,1.41
NC(=O)c1cccc2cn(-c3ccc([C@@H]4CCCNC4)cc3)nc12 [Niraparib (MK-4827) tosylate],2.41,2.21,1.59,2.49,2.86,1.92
Cc1ccc(NCCCc2ccccc2)c(N)c1,0.637,0.572,0.826,0.816,0.57,0.53
C=CC(=O)Nc1cccc(Nc2nc(Nc3ccc(OCCOC)cc3)ncc2F)c1 [Spebrutinib (CC-292. AVL-292)],2.73,3.75,3.51,3.98,3.25,2.96
Cc1ncc(CO)c(CO)c1O [Pyridoxine HCl],0.686,0.861,0.642,0.7,0.426,1.11
O=C(Nc1cccc2cccnc12)c1ccc(N2C(=O)[C@@H]3[C@H](C2=O)[C@@H]2C=C[C@H]3C2)cc1 [IWR-1-endo],1,1.06,1.39,1.64,1.53,1.54
NC(=O)OCC(COC(N)=O)c1ccccc1 [Felbamate],1.13,0.883,0.57,1.58,0.405,0.882
CC(=O)O[C@H]1CC[C@@]2(C)C(=CC[C@@H]3[C@@H]2CC[C@]2(C)C(c4cccnc4)=CC[C@@H]32)C1 [Abiraterone Acetate],1.52,1.19,0.94,0.94,0.44,0.818
OCC1=C[C@@H](O)[C@@H]2C=CO[C@@H](O[C@@H]3O[C@H](CO)[C@@H](O)[C@H](O)[C@H]3O)[C@H]12 [Aucubin],0.893,0.414,2.53,0.949,0.503,1.5
CC(C)(C)NC(=O)[C@H]1CC[C@H]2[C@@H]3CC[C@H]4NC(=O)C=C[C@]4(C)[C@H]3CC[C@]12C [Finasteride],1.26,0.717,0.682,0.871,0.391,1.18
NS(=O)(=O)c1ccccc1 [Benzenesulfonamide],1.16,0.87,1.05,1.27,0.909,0.962
OC(Cn1cncn1)(Cn1cncn1)c1ccc(F)cc1F [Fluconazole],1.5,1.3,1.41,1.35,0.443,1.44
